Assay results published in PubChem BioAssay AID652057 (Broad Institute, 2013).
About 1,000 (71%) of roughly 1,400 compounds were called active. The rule behind the calls is not given here. So high a share suggests a set chosen from earlier hits. Not all results are given here. Entries with a potency or affinity are not part of this list.

Assay: inhibitors of HIV Env-driven cell fusion, dose response, cherry-pick (AID 652057)
Details: HeLa-JRFL Env/CEM21 cell fusion, luciferase; series mostly up to 35 µM; activity change, negative = inhibition: at the top concentration

Activity change, negative = inhibition, inactive:
COc1ccc(/C=C/c2nc(S(=O)(=O)c3ccccc3)c(NCCCN(C)C)o2)cc1OC -16.3% [at 16 µM], CC(C)(C)c1ccc(-n2ncc3c2CCCC3NC(=O)CN2CCCC2=O)cc1 (stereo not given) -6.82%, C[C@H]1CN([C@@H](C)CO)C(=O)c2cc(NS(=O)(=O)c3ccc(F)cc3)ccc2O[C@H]1CN(C)S(=O)(=O)c1ccc(F)cc1 12.1%, Cc1noc(C)c1S(=O)(=O)N(C)C[C@H]1Oc2ccc(NC(=O)Nc3ccccc3)cc2CC(=O)N([C@H](C)CO)C[C@H]1C 2.68%, Cc1ccc(OCCN2CCN(c3ncnc4sc(C)c(C)c34)CC2)cc1 -25.9%, COC(=O)C1CCN(C(=O)COC(=O)c2cc(S(=O)(=O)N3CCOCC3)ccc2C)CC1 -2.73%, Nc1ccc(S(=O)(=O)c2ccc(N3CCOCC3)c(N)c2)cc1 -0.63%, Cc1onc(-c2ccccc2)c1C(=O)OCCOc1cccc(Cl)c1 -2.52%, O=C(C[C@@H]1CC[C@@H](NC(=O)c2ccncc2)[C@H](CO)O1)NCCc1ccncc1 6.53%, O=C(O)C[C@@H]1CC[C@@H](NC(=O)c2ccncc2)[C@H](CO)O1 10.2%, CN(C)CC(=O)Nc1ccc2c(c1)[C@H]1C[C@H](CC(=O)NCc3cccc(F)c3)O[C@@H](CO)[C@H]1O2 7.88%, O=C(c1cccc(S(=O)(=O)N2CCN(c3ccccc3)CC2)c1)N1CCCC(C(F)(F)F)C1 (stereo not given) -16.8%, Cc1ccccc1S(=O)(=O)NC(=O)C1(C)CCN1C(=O)CCc1ccc(Cl)cc1Cl (stereo not given) 4.53%, Cn1cc(S(=O)(=O)N2CCOCC2)cc1C(=O)Nc1cccc(Cl)c1 -2.31%, O=C(Nc1cccc(F)c1)N[C@@H]1CC[C@H](CCNS(=O)(=O)c2cccc(Cl)c2)O[C@H]1CO -2.87%, COc1cccc(S(=O)(=O)N2CC3(CN(C(=O)Nc4cccc(F)c4)[C@H](CO)c4[nH]c5cc(OC)ccc5c43)C2)c1 31.9% [at 16 µM], O=C(Nc1cccc(F)c1)N[C@H]1CC[C@@H](CCNS(=O)(=O)c2cccc(Cl)c2)O[C@H]1CO 10.6%, CC(C)OCCCn1c(=S)[nH]c2ccc(N3CCOCC3)cc2c1=O -19.3%, Cn1cccc1C(=O)OCC(=O)NCCc1ccc(S(N)(=O)=O)cc1 -3.08%, CN(C)CC(=O)Nc1ccc2c(c1)[C@H]1C[C@@H](CC(=O)NCCc3ccccc3)O[C@H](CO)[C@H]1O2 -6.39% [at 30 µM], O=C(Nc1nc(-c2ccc3c(c2)OCO3)cs1)c1ccncc1 19.8%, CC1Cc2cc(-c3csc(NC(=O)Cc4cccs4)n3)ccc2N1S(C)(=O)=O (stereo not given) 3.57%, CS(=O)(=O)N1CCN(c2ccccc2NC(=O)C(c2ccccc2)c2ccccc2)CC1 -35.7%, CCCNC(=O)C[C@H]1C[C@H]2c3cc(NC(=O)CN(C)C)ccc3O[C@H]2[C@H](CO)O1 -3.46%, c1csc(-c2csc3ncnc(NCCCN4CCOCC4)c23)c1 -29.8%, Clc1ccc(OCCN2CCN(c3ncnc4sccc34)CC2)cc1 -19%, Cc1cccc(C)c1NC(=O)N1CCN(c2nc3ccccc3s2)CC1 -9.77%, C[C@@H]1CN([C@H](C)CO)C(=O)c2cc(NC(=O)Nc3ccccc3)ccc2O[C@@H]1CN(C)S(=O)(=O)c1ccccc1 47.9%, Cc1nnc(SC(=O)N2c3ccccc3Sc3ccccc32)s1 119%, Cc1ccc(S(=O)(=O)N(C)C[C@@H]2Oc3cc(C#CC4CCCC4)ccc3S(=O)(=O)N([C@H](C)CO)C[C@H]2C)cc1 -29.5%, O=C(C[C@H]1C[C@H]2c3cc(NC(=O)Cc4ccncc4)ccc3O[C@H]2[C@@H](CO)O1)NCc1ccncc1 -10.2%, O=C(C[C@@H]1C[C@H]2c3cc(NC(=O)NC4CCCCC4)ccc3O[C@H]2[C@@H](CO)O1)NCc1ccncc1 11.5%, O=C(NNC(=O)C(c1ccccc1)c1ccccc1)c1ccccn1 -5.19%, O=C(COC(=O)c1ncc(Cl)c(Cl)c1Cl)NCc1cccs1 -16.5%, CN(Cc1cccs1)c1ncnc2sccc12 -2.6%, COc1ccc(-c2cn3c(C)c(C(=O)Nc4cccc(NC(C)=O)c4)sc3n2)cc1 13% [at 16 µM], O=C1COc2ccc(-c3csc(=Nc4ccc(OC(F)F)cc4)n3CC3CCCO3)cc2N1 (stereo not given) -33%, CCc1ccc(-c2nc(CN3CCC(C(=O)NCCc4ccc(OC)c(OC)c4)CC3)c(C)o2)cc1 15.1%, CC(NNC(=S)N1CCCCCC1)c1ccc2ccccc2n1 (stereo not given) -25.8%, CCN1C(=O)[C@H]2[C@@H](c3ccc(C(F)(F)F)cc3)N[C@]3(CCCN(Cc4ccccc4)C3=O)[C@H]2C1=O -5.82%, O=C(Cn1ncc2c(=O)oc3ccccc3c21)N1CCC(N2CCCCC2)CC1 -4.21%, COc1ccc(CCNC(=O)C2CCCN(Cc3nc(-c4cccc(Cl)c4)oc3C)C2)cc1OC (stereo not given) -27.2%, C[C@@H]1CN([C@H](C)CO)C(=O)c2cccc(NC(=O)c3ccncc3)c2O[C@@H]1CN(C)Cc1ccc(C(=O)O)cc1 5.08%, C[C@@H]1CN([C@H](C)CO)C(=O)c2cccc(NC(=O)c3cnccn3)c2O[C@H]1CN(C)Cc1ccccc1 -21.7%, CCCNC(=O)C[C@@H]1C[C@H]2c3cc(NC(=O)Cc4ccncc4)ccc3O[C@H]2[C@H](CO)O1 45%, COC(=O)c1ccc(C(=O)NC2CCCc3c2cnn3-c2ccc(C)c(C)c2)cc1 (stereo not given) 66.7%, COc1ccccc1N1CCN(Cc2ccc(O)c3ncccc23)CC1 30%, CC1CCCN(C(=O)c2ccc(S(=O)(=O)N3CCC(c4nc5ccccc5s4)CC3)cc2)C1 (stereo not given) -13.8%, O=C(Nc1ccc(S(=O)(=O)N2CCN(Cc3ccccc3)CC2)cc1)c1cnccn1 -11.9%, COc1cccc(S(=O)(=O)N[C@@H]2CC[C@H](CCN)O[C@H]2CO)c1 0.746%, COc1cccc(S(=O)(=O)N[C@H]2CC[C@@H](CCN)O[C@@H]2CO)c1 30.6% [at 16 µM], O=C(Cc1ccccc1)N[C@@H]1C=C[C@H](CC(=O)N2CCCCC2)O[C@@H]1CO 6.07%, COc1ccc(S(=O)(=O)N[C@@H]2C=C[C@H](CC(=O)N3CCC(Cc4ccccc4)CC3)O[C@@H]2CO)cc1 -5.81%, CCCCCn1c(=O)[nH]c2cc(C(=O)N3CCN(Cc4ccc5c(c4)OCO5)CC3)ccc2c1=O -30.3% [at 16 µM], CCc1cnc(N2[C@H](C#N)[C@H](c3ccc(C#Cc4ccccc4F)cc3)[C@H]2CO)s1 -25%
